{
  "source": "PubChem BioAssay",
  "note": "Unmarked numbers belong to inactive results. No rule for the calls is given here.",
  "data": [
    {"biological_target": "Pantothenate synthetase (Mycobacterium tuberculosis (strain ATCC 25618 / H37Rv)) (UniProt P9WIL5)", "sequence (P9WIL5 whole entry, looked up)": "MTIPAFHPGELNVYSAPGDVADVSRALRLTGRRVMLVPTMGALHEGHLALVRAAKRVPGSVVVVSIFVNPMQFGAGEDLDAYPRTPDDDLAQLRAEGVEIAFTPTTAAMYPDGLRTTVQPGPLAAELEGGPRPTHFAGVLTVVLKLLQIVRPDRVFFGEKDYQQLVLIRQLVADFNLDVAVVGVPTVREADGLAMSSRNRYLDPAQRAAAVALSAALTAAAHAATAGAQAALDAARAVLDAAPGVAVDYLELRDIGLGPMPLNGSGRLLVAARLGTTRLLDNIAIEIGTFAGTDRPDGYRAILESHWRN", "assay": "Recombinant Mtb pantothenate synthetase (PanC) inhibitors, coupled enzyme, confirmatory (AID 375);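 also: 0% = full reaction with vehicle and 100% = no enzyme background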", "conditions": "coupled enzyme assay; at 10 µM, active compounds read high", "units": {"inhibition": "%"}, "values": [
      {"smiles": "COc1cc(CC(=O)Oc2ccc3c(c2)OCO3)cc(OC)c1OC", "inhibition": 0},
      {"smiles": "COCCNC(=O)C(C)N(c1ccc(Oc2ccccc2)cc1)S(C)(=O)=O", "note": "(configuration not stated)", "inhibition": 0},
      {"smiles": "O=C(CN(Cc1ccc(F)cc1)C(=O)c1ccco1)NCc1ccc(F)cc1", "inhibition": 0},
      {"smiles": "CCOc1ccccc1N(C(=O)c1ccco1)C(C(=O)NC1CCCC1)c1cccnc1", "note": "(configuration not stated)", "inhibition": 0},
      {"smiles": "O=C(C1CCCN(S(=O)(=O)c2cnc[nH]2)C1)N1CCN(c2ccc(Cl)cc2)CC1", "note": "(configuration not stated)", "inhibition": 0},
      {"smiles": "Cc1cc(C)nc(NS(=O)(=O)c2ccc(NC(=O)Cn3c(=O)oc4ccccc43)cc2)n1", "inhibition": 1},
      {"smiles": "COc1ccc(C(F)(F)F)cc1NC(=O)c1nc2nc(C)cc(C(F)F)n2n1", "inhibition": 1},
      {"smiles": "CCC(=O)Oc1ccc2c(C)cc(=O)oc2c1C", "inhibition": 2},
      {"smiles": "COc1cc(C2N=C(c3ccccc3)NO2)cc(Br)c1O", "note": "(configuration not stated)", "inhibition": 4},
      {"smiles": "CCOC(=O)C1=C(CC)Nc2ccccc2N=C1NC(=O)Cn1cnc2ccccc2c1=O", "inhibition": 0},
      {"smiles": "CCOC(=O)N1CCN(Cc2nc3c(c(=O)n(C)c(=O)n3C)n2Cc2ccccc2)CC1", "inhibition": 0},
      {"smiles": "CCCN1C2CCCC1CC(NC(=O)c1ccccc1F)C2", "note": "(configuration not stated)", "inhibition": 2},
      {"smiles": "Cc1ccc(C(=O)Nc2nc3c(s2)CCCC3)o1", "inhibition": 2},
      {"smiles": "CC(Oc1ccccc1)C(=O)NC1CCN(Cc2ccccc2)CC1", "note": "(configuration not stated)", "inhibition": 7},
      {"smiles": "Cc1nnc(SCC(=O)Nc2nccs2)s1", "inhibition": 0},
      {"smiles": "O=C(O)CCCC(=O)Nc1nc(-c2ccc(F)cc2)cs1", "inhibition": 0},
      {"smiles": "COc1ccccc1-n1cnc(N)c1C(C)=O", "inhibition": 0}
    ]}
  ]
}
